# Pin1 inhibitor = blocks the human prolyl isomerase Pin1; Q13526; Pin1 FP peptide displacement, HiFluor488, 10 min; Potency, µM (doses to about 115 µM), inactives show at the highest dose activity, negative = inhibition, most hits filed as inhibitors; hit rate 0.009% among 390,000; active = well fitted inhibition curve with a large enough effect in the polarisation, with a control signal flat, not every such curve was filed as active; inconclusive = small, poorly fitted or top-dose-only effect, or effect the other way, or a change in a side signal; inactive = no such curve, though single readings can be large or run the other way; the % refers to the polarisation; note: potency is the fitted concentration of half-maximal effect
# Target sequence (Q13526 whole entry, looked up): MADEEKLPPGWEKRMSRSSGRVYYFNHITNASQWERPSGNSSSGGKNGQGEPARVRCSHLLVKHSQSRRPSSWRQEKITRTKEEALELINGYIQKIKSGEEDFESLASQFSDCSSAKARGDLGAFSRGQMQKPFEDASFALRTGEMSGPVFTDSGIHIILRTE
# PI4K2A inh = PI4K2A (human) kinase inhibition; Q9BTU6; activity change, negative = inhibition, % at 76.9 µM; purified PI4K2A, ADP-Glo luminescence, 1 h; hits give low values; hit rate 0.13% among 420,000; in the data active = activity change below about -50%; inconclusive = mostly about -30% to -49%;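 note: -100% = wells without enzyme as full effect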
#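 PI4K2A activity was measured by ADP-Glo luminescence: enzyme (4 ug/mL stock) and phosphatidylinositol (1.2 mM stock) in Tris pH 7.5/MgCl2/EGTA/Triton X-100 buffer were reacted with ATP (300 microM stock) for one hour at ambient temperature.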
# Tb PGK inh = T. brucei PGK inhibition. Potency, µM (doses to about 57.5 µM), without a hit: at the highest dose activity change, negative = inhibition, hits mostly inhibitors. P07378. hit rate 0.043% among 380,000. AID 602233. PGK/GAPDH coupled, Kinase-Glo luminescence, 60 min; note: potency is the fitted concentration of half-maximal effect; nearly all actives have a fitted effect of over 60% in size
# Target sequence (P07378 whole entry, looked up): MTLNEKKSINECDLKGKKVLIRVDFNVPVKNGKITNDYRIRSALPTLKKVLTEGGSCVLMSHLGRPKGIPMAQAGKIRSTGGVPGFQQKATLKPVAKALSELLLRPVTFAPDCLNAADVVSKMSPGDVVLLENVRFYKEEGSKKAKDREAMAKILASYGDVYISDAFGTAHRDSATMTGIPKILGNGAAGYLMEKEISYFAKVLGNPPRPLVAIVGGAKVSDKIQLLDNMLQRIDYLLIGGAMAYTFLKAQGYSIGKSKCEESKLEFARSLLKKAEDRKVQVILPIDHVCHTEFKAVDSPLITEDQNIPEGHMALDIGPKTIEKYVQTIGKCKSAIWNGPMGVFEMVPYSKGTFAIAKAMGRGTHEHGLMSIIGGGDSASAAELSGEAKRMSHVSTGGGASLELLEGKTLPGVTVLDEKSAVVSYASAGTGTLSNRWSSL
#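 Recombinant glycosomal PGK reaction used 1,3-bisphosphoglycerate generated in-well by GAPDH (100nM final) in 100mM TEA pH 7.6, 5mM MgCl2, 0.01% Tween-20. After 60 minutes at room temperature, ATP was read by Kinase-Glo Plus luminescence end-point.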
# GoLoco inh red = RGS12 GoLoco-Gai1 interaction inhibition; P63096; Gai1:RGS12 GoLoco peptide FP, rhodamine, 10 min; Potency, µM (series often up to 61.6 µM), for the others: at the highest dose activity, negative = inhibition, hits mostly inhibitors; hit rate 0.44% among 230,000; AID 880; active = well fitted inhibition curve with a large enough effect, not every such curve was filed as active; inactive = no such curve, though single readings can be large or run the other way; note: potency is the fitted concentration of half-maximal effect; nearly all actives have a fitted effect of over 30% in size
# GCN5L2 inh = blocks human GCN5L2 histone acetyltransferase. Potency, µM (highest dose often 58.9 µM), for the others: at the highest dose activity change, negative = inhibition, actives largely listed as inhibitors. Q92830. GCN5L2 HAT assay, ThioGlo1 CoA-SH fluorescence. hit rate 0.21% among 390,000. AID 504327; note: potency is the fitted concentration of half-maximal effect
#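 qHTS, 1536-well. 20nM enzyme, pH 7.5 HEPES/EDTA/Tween-20 buffer; 15 min compound preinc., RT. Start: 75uM H3(1-25), 70uM AcCoA, 50uM ThioGlo1. Read Ex340/Em540 at t=0 (autofluorescence flag) and t=20 min.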
# PI5P4K alpha inh = PI5P4K alpha (human) kinase inhibition; P48426; hit rate 1.2% among 330,000; max response, %; AID 652105; PI5P4Kalpha enzyme, ADP-Glo luminescence, 60 min; hits give low values; active = max response of -50% or lower; inconclusive = between -30% and -50%; inactive = -30% or higher; note: value at the top dose of about 77 µM
#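 Human PI5P4Kalpha with substrate in 0.038 M HEPES pH 7.4, 0.28 mM EGTA, 0.1% CHAPS, 5% DMSO; reaction started with 5 microM ATP (final), 60 min at room temperature. ADP formed read by ADP-Glo luminescence.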
# * marks the source's active call; other numbers are inactive results; i = inactive; ? = inconclusive; / = no result given; ! = a repeat was not active. Only some compounds are listed: those with a hit (about 1.2% of all), similar ones and a draw of the others. Unless noted, calls come from the whole dose curve; as a rule, active = well fitted curve in the direction sought with a large enough effect; inconclusive = small, poorly fitted or top-dose-only effect, or another doubt; inactive = no such curve, though single readings can be large; an effect the other way counts as inactive or inconclusive. Unless noted, % is set by controls: 0 for no effect and ±100 for the full control effect.
SMILES,Pin1 inhibitor,PI4K2A inh,Tb PGK inh,GoLoco inh red,GCN5L2 inh,PI5P4K alpha inh
O=C(CN1C(=O)c2cccc3cccc1c23)NCc1ccc2c(c1)OCO2,35%,0,-7%,14%,-9%,/
NNc1nc2sc3c(c2c(=O)n1C1CCCCC1)CCN(Cc1ccccc1)C3,2%,-1,-9%,22%,-2%,8
C=CCn1c(SCC(=O)NCCCC)nc2scc(-c3ccco3)c2c1=O,?,?,-8%,7%,-17%,-57*
C=CCn1c(SCC(=O)N(CC)C2CCS(=O)(=O)C2)nc2cc(C(=O)O)ccc2c1=O (stereo unspecified),-6%,0,7%,/,-3%,-64*
O=[N+]([O-])C1=CC=C2C(=NC3(CCCCC3)N2O)C1=NCCc1ccccc1,-1%,2,1%,2%,0%,-9
O=c1c2ccccc2sn1-c1ccc(S(=O)(=O)N2CCCC2)cc1,-3%,-2,-3%,0.16µM*,0.5µM*,/
CC[C@H](C)[C@H](NC(=O)CNC(=O)COc1cc2c(c3oc(=O)cc(C)c13)CCC(C)(C)O2)C(=O)O,-5%,0,0%,/,22µM*,3
CCOc1ccc(S(=O)(=O)N(C)CC(=O)NC2CC2)cc1,6%,-4,-3%,/,-12%,0
O=C(Nc1cc(Sc2ccccn2)cc([N+](=O)[O-])c1)c1ccc([N+](=O)[O-])cc1,18%,-4,-1%,-10%,-7%,-75*
COc1ccccc1C(=O)N/N=C(\C)CC(=O)Nc1ccccc1NC(C)=O,-1%,-5,-4%,/,-22%,1
O=c1[nH]c(/C=C/c2ccccc2Cl)c([N+](=O)[O-])c(=O)[nH]1,0%,-15,-10%,/,-12%,-69*
Clc1ccccc1Cn1c(-c2cccs2)nc2ccccc21,-2%,1,7%,/,-7%,/
N#CC1=C(N)Oc2n[nH]c(-c3ccccc3)c2C1c1ccsc1 (stereo unspecified),-5%,-3,-4%,9%,-3%,-65*
Cc1c(N=C2C=C(Br)C(=O)C(Br)=C2)c(=O)n(-c2ccccc2)n1C,0%,0,2%,-3%,-8%,-78*
COC(=O)c1sc(NC(=O)c2ccco2)nc1C,5%,-2,-4%,-8%,-4%,1
C[C@@H]1CN([C@@H](C)CO)C(=O)CCCn2nncc2CO[C@H]1CN(C)C(=O)c1ccccc1,/,5,-11%,/,/,1
CC(=O)Nc1ccc(NC(=O)CS(=O)(=O)Cc2ccccc2)cc1,-7%,1,-1%,/,-10%,-5
CC(=O)Nc1ccc(N2CCCCC2)c(C(=O)Nc2cccc(C)c2)c1,2%,-3,-2%,-16%,-7%,/
Cc1ccsc1C(=O)OCC(=O)NCc1ccccc1,3%,0,1%,/,-4%,8
Cc1c(N2C(=O)CS/C2=N\N=C\c2ccc(Br)cc2)c(=O)n(-c2ccccc2)n1C,-1%,-10,1%,-1%,1.6µM*,-2
COC(=O)C(/C=N/O)NC(=O)c1ccccc1 (stereo unspecified),-3%,-2,-4%,4%,-7%,2
COc1ccc(C2NC(=S)N3C(c4ccc(OC)cc4)NC(=S)N23)cc1 (stereo unspecified),2%,-4,i,-1%,-19%,-90*
Cc1cc(=O)[nH]c(Nc2cccc(F)c2)n1,2%,0,-4%,/,1%,-1
CCn1cnc2sc(C(=O)Oc3ccc(Br)cc3)c(C)c2c1=O,4%,-2,-8%,6%,0%,7
Cc1ccc(-c2csc3nc(SCC(=O)Nc4ccc(Cl)c(C(=O)O)c4)[nH]c(=O)c23)cc1,-10%,-7,-17%,/,-11%,-78*
SMILES,Pin1 inhibitor,PI4K2A inh,Tb PGK inh,GoLoco inh red,GCN5L2 inh,PI5P4K alpha inh
OCC1O[C@H]([S-])[C@H](O)[C@@H](O)[C@@H]1O.[Au+] (stereo partly specified),/,-55*,/,/,117%,/
COc1nc(N)nc2c1ncn2C1OC(CO)CC1O (stereo unspecified),-3%,-2,0%,/,/,2
COCCCN(C(=O)c1cc2c(s1)CCC2)c1c(N)n(Cc2ccccc2)c(=O)[nH]c1=O,?,-5,-7%,25%,-25%,?
O=C(CSc1nnc(-c2ccncc2)n1-c1ccccc1Cl)Nc1ccc(C(=O)O)cc1,1%,1,1%,4%,-2%,-65*
CCSC1=C(C#N)C(c2cccc(Br)c2)CC(=O)N1 (stereo unspecified),3%,1,-7%,-7%,-26%,/
O=c1[nH]c(NC2CCCCC2)c([N+](=O)[O-])c(=O)[nH]1,0%,1,i,9%,-6%,-76*
COc1ccc(/C=N/NC(=O)c2ccc3nc[nH]c3c2)c(OC)c1OC,-10%,1,i,21%,2%,6
CCCCCC(N)=O,-8%,-1,-1%,-9%,-4%,1
CCOC(=O)/C(C#N)=C\c1cc(OC)c(OC)cc1[N+](=O)[O-],-11%,5,-2%,19%,-11%,-70*
O=C(CC1S/C(=N/N=C/C=C/c2ccccc2)NC1=O)Nc1ccc(C(=O)O)cc1 (stereo unspecified),-17%,1,-10%,0%,-23%,-77*
Cc1ccc(S(=O)(=O)c2cc3c(=O)n4ccccc4nc3n(Cc3ccco3)c2=N)cc1C,?,-2,i,8%,16µM*,-21
Cc1ccc(NC(=O)N2CCCCCC2)cc1,-1%,-23,6%,/,?,2
COc1cccc(-c2c(C(=O)N/N=C/C3CC=CCC3)nnn2-c2nonc2N)c1 (stereo unspecified),4%,-2,-6%,/,1%,2
CCN1CCN(Cc2ccc(NC(=O)c3ccc(C)c(NC(=O)c4cccc(-c5cn[nH]c(=O)c5)c4)c3)cc2C(F)(F)F)CC1,2%,-2,6%,/,-2%,0
CCc1oc2c(C)c(O)ccc2c(=O)c1-c1ccc2ccccc2n1,0%,-52*,-1%,2%,4%,/
O=C1NC(=Nc2ccccc2Cl)S/C1=C\c1cc([N+](=O)[O-])ccc1O,?,-7,-6%,/,-8%,-67*
O=C(c1cc(-c2ccco2)nn1-c1cccc(Cl)c1)N1CCCCC1,21%,-16,0%,18%,-15%,-82*
O=C(c1ccc(Cl)c(S(=O)(=O)NCc2ccco2)c1)N1CCN(c2ccc(F)cc2)CC1,-1%,-2,i,-3%,-10%,1
O=C1C(SCCO)=C(SCCO)C(=O)c2ccccc21,?,?,-18%,3.5µM*!,-12%,-107*
O=C(Nc1cccc(Cl)c1)c1cc(-c2ccc3c(c2)OCCO3)on1,11%,-12,-12%,/,-16%,/
O=C1C(Cl)=C(NC(=O)c2ccccc2)C(=O)C(Cl)=C1NC(=O)c1ccccc1,-7%,-3,-2%,/,?,-84*
